Common to all, as to assay: NCI-60 one-dose screen, 48 h (100 = growth as untreated, 0 = no growth, -100 = all killed)
Assay [1] has as its system OVCAR-8 ovarian. Particulars: 10 µM unless noted.
The subject of assay [2] is OVCAR-5 ovarian. As to conditions: 10 µM unless noted.
The subject of assay [3] is OVCAR-4 ovarian. As to conditions: 10 µM unless noted.
In assay [4] the test system is SK-OV-3 ovarian. As to conditions: 10 µM unless noted.
Assay [5] concerns IGROV1 ovarian. As to conditions: 10 µM unless noted.
For assay [6], the system named is OVCAR-3 ovarian. Particulars: 10 µM unless noted.
Assay [7] relates to HS 578T breast. As to conditions: 10 µM.
Assay [8] relates to NCI/ADR-RES ovarian. Particulars: 10 µM unless noted.
The subject of assay [9] is T-47D breast. Particulars: 10 µM unless noted.
Assay [10] concerns BT-549 breast. Particulars: 10 µM unless noted.
Assay [11] deals with MDA-MB-435 melanoma. Particulars: 10 µM unless noted.
For assay [12], the system named is SW-620 colon. As to conditions: 10 µM unless noted.
For assay [13], the system named is MCF7 breast. Particulars: 10 µM unless noted.
Assay [14] deals with HCT-116 colon. As to conditions: 10 µM unless noted.
In assay [15] the test system is KM12 colon. As to conditions: 10 µM unless noted.
Assay [16] has as its system RPMI-8226 leukemia. As to conditions: 10 µM unless noted.
Assay [17] concerns HCC-2998 colon. Particulars: 10 µM unless noted.

Molecules are shown by their SMILES. The panel holds about 83,000 compounds, 20% with a hit somewhere; the sample as a whole holds those more often.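 96-well plates, one dose, 48 hours. Percent growth reported; active if below 10.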 Values without a mark were called inactive. Active and inactive are the calls of the source.

Take `CCc1oc2ccccc2c1C(=O)c1cc(I)c(O)c(I)c1`: the growth in assay [1] is 56.7%; in assay [2], 86.5%; in assay [3], 71%; in [4] it was 105%; in [5], 50.5%; in assay [6], 13.6%. The growth in assay [7] was 49.2%; in assay [8], -6% (active); in assay [9], 98.9%; in [10], 39.3%; in assay [11] it was -25.9% (active); in [12] it was 19.2%. Besides, the growth is 33.8% in [13], 22.3% in [14] and 27.2% in assay [15].

In the case of `CC1(C)C2CCC(O)(C(=O)O)C1C2` (configuration not stated), the growth in assay [16] is 114%; in assay [1] it was 112%; in [3] it was 99.2%; in assay [4], 103%; in [5], 95.8%; in [6] it was 118%. Also, the growth in assay [7] was 115%; in [8], 116%; in assay [9], 96.1%; in assay [10] it was 104%; in assay [11], 99.1%; in [13] it was 95.7%. The growth in assay [14] was 117%; in assay [17] it was 118%; in [15], 118%.

`CC(=O)OC1Oc2cc(C)c(C)cc2-c2oc(=O)c(-c3ccc(F)cc3)cc21` (configuration not stated): the growth is 81.9% in assay [1]; 86.2% in assay [2]; 73.2% in assay [3]; 79.1% in assay [4]; 54.4% in assay [5]; 60.5% in assay [7]. Also, the growth in assay [8] was 28.5%; in assay [9], 52.5%; in assay [10] it was 89.3%; in [11] it was -7.18% (active); in [12], 26.7%; in assay [13], 38.3%. In addition, the growth in assay [14] was 32.2%; in assay [17], 56.7%; in [15], 23.7%.

Consider `CCCCCCCCCC1=NC(C)(C)CN1C(C)(C)CO`, for which the growth in assay [1] is 102%; in assay [2], 88.3%; in assay [3] it was 117%; in [4] it was 124%; in assay [5], 72.1%; in assay [6], 86.1%. Also, the growth in assay [7] was 100%; in assay [8], 95.7%; in assay [9], 153%; in [10] it was 105%; in assay [11], 110%; in assay [12], 93.8%. The growth was 95.3% in assay [13], 69.3% in [14], 84.1% in assay [17] and 97.6% in [15].

`Clc1ccc2c(c1)-n1cccc1C(c1ccc3ccccc3c1)=NC2`: the growth in assay [1] is 102%; in assay [2], 98.4%; in assay [3], 84.2%; in [4] it was 94.5%; in assay [5], 61.4%; in assay [6], 86.1%. Also, the growth in assay [7] was 110%; in assay [8] it was 77.8%; in [9], 76.5%; in assay [11] it was 50.4%; in assay [12] it was 88%; in assay [13], 84.4%. For the same molecule, the growth is 66.4% in assay [14], 87.9% in assay [17] and 71.8% in assay [15].

Take `O=C(Nc1ccc(Oc2ccc(NC(=O)Nc3ccccc3Cl)cc2)cc1)Nc1ccccc1Cl`: the growth in [1] was 56.1%; in assay [2], 101%; in assay [3], 29.7%; in assay [4] it was 76.5%; in assay [5], -62.3% (active); in [6], -38.3% (active). For the same molecule, the growth in assay [7] was 34.5%; in [9], 45.3%; in [11], 48.8%; in assay [12], 51.7%; in [13] it was 44.1%; in assay [14], 29.2%. Also, the growth in [17] was 80.4%; in assay [15], 40.8%.

With `N#Cc1c(NN)n(C2OC(CO)C(O)C2O)c2ncnc(N)c12` (configuration not stated), the growth in assay [1] is 0.0898% (active); in assay [2], 17%; in assay [3] it was 14%; in [4], 2.07% (active); in assay [5], -65.7% (active); in assay [6], -42.3% (active). In addition, the growth in assay [7] was 9.12% (active); in [8], 6.9% (active); in assay [9] it was -14.9% (active); in assay [11], -15.5% (active); in assay [12], -15.6% (active); in [13] it was -11.2% (active). For the same molecule, the growth in [14] is 2.09% (active); in assay [17], -9.45% (active); in [15], 1.94% (active).

As for `CCCCN(CCCC)CCC(=O)c1ccc(OC)c2ccccc12`, the growth in assay [16] is 35.6%; in assay [1], 75.3%; in [3] it was 102%; in assay [4], 107%; in [6], 83%; in [7] it was 106%. For the same molecule, the growth in [8] was 107%; in [9] it was 41.4%; in assay [10], 108%; in [11] it was 83.3%; in assay [12], 61.5%; in [13], 15.1%. Also, the growth in assay [14] was 72.1%; in [17], 105%.

Consider `CO[C@@]12[C@@H]3NC3CN1C1=C(C(=O)C(N)=C(C)C1=O)[C@@H]2COC(N)=O` (some centres not stated), for which the growth in assay [1] was 15.8%; in [2], 45.7%; in assay [4], 5.63% (active); in assay [5], 33.1%; in assay [7] it was 70.9%; in assay [8], 51.4%. The growth in assay [9] was 40.8%; in assay [10], 28.6%; in assay [11], 34.9%; in assay [12], 10.4%; in assay [13], 6.55% (active); in [14], 6.78% (active). For the same molecule, the growth in assay [17] is -44.8% (active).

For `Fc1ccc(-c2ccnc3nc(-c4ccncc4)nn23)cc1`, the growth in [1] is 96.5%; in assay [2] it was 100%; in assay [3], 109%; in assay [4] it was 104%; in assay [5], 104%; in assay [6] it was 105%. In addition, the growth in assay [7] was 113%; in assay [8], 106%; in assay [9], 90.1%; in assay [10], 93.8%; in assay [11] it was 107%; in assay [12], 30.3%. Also, the growth was 86.1% in assay [13], 95.1% in assay [14] and 99.8% in assay [15].

Regarding `N#Cc1c(N)n(C2OC(CO)C(O)C2O)c2ncnc(N)c12` (configuration not stated), the growth in assay [1] is -13.1% (active); in assay [2] it was -11.4% (active); in [3] it was 0.621% (active); in [4], -0.358% (active); in assay [5], -63% (active); in assay [6], -62.1% (active). Moreover, the growth in assay [7] was -19.2% (active); in [8] it was -7.81% (active); in [9] it was -46.2% (active); in [11], -58.4% (active); in assay [12], -33.3% (active); in [13], -21.1% (active). The growth in [14] was 4.76% (active); in assay [17], -35.2% (active); in [15], -3.95% (active).

For the origin of these results see PubChem BioAssay (NCI).
